Screening results deposited in PubChem by several laboratories.
A selection: hits, their analogues and other compounds. The true share with any hit is near 1.9%.
GRK2 aptamer HTS: compounds blocking aptamer binding on GRK2 – biochemical, human GRK2, bead flow cytometry, HTS, primary screen; Beta-adrenergic receptor kinase 1 (Homo sapiens), P25098; 0.59% of 330,000 active; FAM-aptamer displacement from GRK2; inhibition of aptamer binding, % at 10 µM;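 active = inhibition of aptamer binding above 40%, roughly 3 SD of noise, on plates passing a quality check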;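 note: median bead fluorescence of bound FAM aptamer so fluorescent compounds give negative values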
PERK inh: block of dimerizer-induced PERK translation repression, primary screen, PERK inhibitor project, CHO PERK-DD cells, SEAP luminescence, HTS. Eukaryotic translation initiation factor 2-alpha kinase 3 (Homo sapiens), Q9NZJ5. 0.17% of 220,000 active. CHO PERK-DD fusion, SEAP luminescence translation reporter. inhibition, % at 5.6 µM;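 active = inhibition above the mean inhibition of all tested compounds plus 3 SD, set separately per screening campaign, cut at about 2.9% in these data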;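 note: PERK kinase domain activated by AP20187 dimerizer at 100 nM; 0% = DMSO with dimerizer and 100% = rapamycin at 8.4 µM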
PABP FP inh: PABP poly(A) RNA binding inhibitors, primary screen, biochemical, fluorescence polarization, uHTS; Polyadenylate-binding protein 1 (Homo sapiens), P11940; 1% of 290,000 active; inhibition, % at 35 µM;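 note: calls also rest on retests at 20 µM and on dose response follow-up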
Target sequence (P11940 whole entry, looked up): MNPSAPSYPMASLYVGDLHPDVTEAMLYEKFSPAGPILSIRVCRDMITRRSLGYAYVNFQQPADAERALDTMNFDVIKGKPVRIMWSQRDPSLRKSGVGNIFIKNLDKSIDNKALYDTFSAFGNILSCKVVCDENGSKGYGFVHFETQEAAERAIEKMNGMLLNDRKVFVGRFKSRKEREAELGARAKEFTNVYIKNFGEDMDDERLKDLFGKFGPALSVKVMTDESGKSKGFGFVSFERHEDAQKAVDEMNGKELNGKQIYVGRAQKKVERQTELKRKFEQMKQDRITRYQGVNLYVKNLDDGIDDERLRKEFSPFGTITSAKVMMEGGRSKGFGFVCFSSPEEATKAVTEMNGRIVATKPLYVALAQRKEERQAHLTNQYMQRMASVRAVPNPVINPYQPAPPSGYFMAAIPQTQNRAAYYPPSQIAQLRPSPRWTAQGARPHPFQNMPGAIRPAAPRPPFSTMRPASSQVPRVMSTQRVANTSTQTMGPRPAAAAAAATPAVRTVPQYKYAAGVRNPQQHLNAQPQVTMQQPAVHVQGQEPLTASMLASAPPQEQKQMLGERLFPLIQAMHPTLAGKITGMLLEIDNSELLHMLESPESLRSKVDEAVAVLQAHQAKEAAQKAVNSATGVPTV
PABP1 MLLE inh: inhibitors of PABP1 MLLE–PAM2 peptide binding, primary screen, biochemical, fluorescence polarization, FITC-PAM2, GST-MLLE; inhibition, % at 20 µM; 0.36% of 360,000 active; Polyadenylate-binding protein 1 (Homo sapiens), P11940; in the data active = inhibition above about 35%, passing the limit was not always enough;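 note: plate controls were DMSO wells with GST-MLLE for no effect and wells lacking GST-MLLE protein for full effect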
eIF4H FP inh: human eIF4H binding inhibitors, primary screen, translation initiation inhibitor project, biochemical, uHTS, fluorescence polarization; eIF4H fluorescence polarization binding assay; inhibition, % at 35 µM; 0.94% of 290,000 active; AID 2012, 2009;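 note: calls also rest on retests at 20 µM and on dose response follow-up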
The depositor's hits bear a star; ? = inconclusive; . = no result shown; + = active, no number. Unless noted, the rule behind the calls is not given here.

SMILES	GRK2 aptamer HTS	PERK inh	PABP FP inh	PABP1 MLLE inh	eIF4H FP inh
COC(=O)C(/C=N/OCc1ccc([N+](=O)[O-])cc1)NC(=O)c1ccccc1 (stereo not given)	0	-1	+	4	?
O=C(c1cc2c(s1)CCCC2)N1CCN(CCO)CC1	0	.	.	-4	.
CCSc1nnc(CNc2ccc(F)cc2)n1CC1CCCO1 (stereo not given)	1	1	-2	-13	6
CS(=O)(=O)Nc1ccc(C2=NN(S(C)(=O)=O)C(c3ccc4c(c3)OCO4)C2)cc1 (stereo not given)	2	1	1	-62	-5
COC(=O)c1ccc(NC(C)=O)cc1O	.	1	0	.	4
Cc1ccc(NC(=O)CN2C(=O)S/C(=C\c3ccc(-c4cccc(C(=O)O)c4C)o3)C2=O)cc1	0	1	52*	.	74*
Cc1ccc(NC(=O)CSC2=NCCN2)cc1	0	1	-10	39*	-7
Nc1ccc2sc(N)nc2c1	0	.	.	-7	.
O=C(CSc1nnc2ccccn12)Nc1ccc2c(c1)OCCO2	1	1	-4	0	1
COc1ccc(C2=NC(=O)/C(=C\c3cc(OC)c(OC)c(OC)c3)O2)cc1	3	1	-6	61*	-6
COc1ccc(N=C2NC(=O)/C(=C/c3ccco3)S2)cc1	0	-1	26	-22	66*
S=c1nc[nH]c2c1ncn2C1CCCO1 (stereo not given)	1	1	-4	40*	2
Cc1c(Cl)cccc1NC(=O)CC1Sc2ccccc2NC1=O (stereo not given)	2	0	9	-5	-2
O=C1NN(CCO)C(=S)Nc2ccccc21	.	.	.	36*	.
CCO/C(C)=C1/SC(=S)NC1=O	4	1	5	-32	-8
CCOC(=O)N(C)C[C@H]1OCc2cnnn2CCCC(=O)N([C@H](C)CO)C[C@H]1C	.	.	.	-3	.
Cc1ccc2nc3c(c(N)c2c1)CCN3c1ccccc1	4	-1	47	-8	51*
O=C(O)c1cc(O)ccc1N=Nc1ccccc1	3	2	8	-14	-13
COc1ccc(-c2nn(-c3ccccc3)cc2C(=O)OCC(=O)c2ccc(C)c([N+](=O)[O-])c2)cc1	0	1	16	5	-5
CC[N+](C)(CC)CCC(c1ccccc1)C1CCCCC1 (stereo not given)	2	.	87*	-121	34
COc1cc(/C=C/C(=O)OCC(=O)N2c3ccccc3NC(=O)C2(C)C)cc(OC)c1OC	0	.	.	-11	.
C/C(=N\NC(=O)c1c(Cl)cnn1C)c1ccc(NC(=O)c2ccc(Br)o2)cc1	0	.	-11	1	5
CN(CCOc1ccc(Cl)cc1)C(=O)c1cccc(S(=O)(=O)N2CCN(c3ccccc3)CC2)c1	.	.	.	-4	.
COCCSc1ccccc1C(=O)N1CCCC(C)C1 (stereo not given)	1	2	-3	5	-6
CCC(CC)C(=O)N1CCN(Cc2nc3ccccc3c(=O)[nH]2)CC1	0	0	2	-5	1
SMILES	GRK2 aptamer HTS	PERK inh	PABP FP inh	PABP1 MLLE inh	eIF4H FP inh
Cc1cccn2c(=O)c3cc(C(=O)N(C)C)n(C)c3nc12	0	0	?	53*	?
CCCC(=O)N1CC2(CCC)CN(C(=O)CCC)CC(CCC)(C1)C2=O	4	-1	-2	10	0
O=C(O)c1ccc(NS(=O)(=O)/C=C/c2ccccc2)cc1	55*	0	3	2	-2
Cc1ccc(NC(=O)COC(=O)CCc2c[nH]c(=O)[nH]2)cc1	0	4.0*	10	87	7
COCC(C)n1c(C)cc(C(=O)COC(=O)c2ccc3c(c2)NC(=O)CS3)c1C (stereo not given)	2	-2	-2	39*	43
COCCOC(=O)C1=C(C)NC(=O)NC1c1ccco1 (stereo not given)	1	0	27*	15	58*
